PubChem BioAssay AID1159580 (chemical genetic matrix, 2015)
About 2,000 (36%) of roughly 5,500 compounds were called active. Inconclusive results (about 18%) are left out. No stated cut-off is given here; in the data, active means normalized growth mostly below about 0.91 (no sharp cut-off); inconclusive means no clear call, values can overlap the other calls; inactive means mostly above about 0.92. This is one part of the list.

Test: chemical genetic growth profiling, strain panel (AID 1159580);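 further: tested at 20 µM; growth read once vehicle control cultures reached saturation at 30 °C; 1 = growth at the plate median or of vehicle wells; lower values mean less growth of the strain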
Details: growth OD

Measured: normalized growth

C=CC(C1=CC(=O)C(OC)=CC1=O)c1ccccc1 (configuration not stated)
inactive: S. cerevisiae deletion strains, locus YKL009W, strain mrt4, hits give low values 0.905 | S. cerevisiae deletion strains, locus YKL068W, hits give low values 0.977 | S. cerevisiae deletion strains, locus YKL085W, strain MDH1 (second series), hits give low values 0.954 | S. cerevisiae deletion strains, locus YKL085W, strain MDH1, hits give low values 0.954 | S. cerevisiae deletion strains, locus YKR026C, strain gcn3, hits give low values 0.987 | S. cerevisiae deletion strains, locus YKR091W, strain srl3, hits give low values 0.995 | S. cerevisiae deletion strains, locus YLL041C, strain sdh2, hits give low values 0.978 | S. cerevisiae deletion strains, locus YLR058C, strain SHM2, hits give low values 0.953 | S. cerevisiae deletion strains, locus YLR102C, strain apc9, hits give low values 0.949 | S. cerevisiae deletion strains, locus YLR268W, strain sec22, hits give low values 0.888 | S. cerevisiae deletion strains, locus YLR357W, strain rsc2, hits give low values 1.04 | S. cerevisiae deletion strains, locus YLR370C, strain arc18, hits give low values 0.949 | S. cerevisiae deletion strains, locus YLR371W, strain rom2, hits give low values 0.937 | S. cerevisiae deletion strains, locus YLR384C, strain iki3, hits give low values 0.978 | S. cerevisiae deletion strains, locus YML016C, strain PPZ1, hits give low values 0.959 | S. cerevisiae deletion strains, locus YML124C, strain tub3, hits give low values 0.963 | S. cerevisiae deletion strains, locus YMR058W, strain fet3, hits give low values 0.921 | S. cerevisiae deletion strains, locus YMR078C, strain ctf18, hits give low values 0.928 | S. cerevisiae deletion strains, locus YMR129W, hits give low values 0.988 | S. cerevisiae deletion strains, locus YMR231W, strain pep5, hits give low values 1.01 | S. cerevisiae deletion strains, locus YMR263W, strain SAP30, hits give low values 0.926 | S. cerevisiae deletion strains, locus YMR307W, strain GAS1, hits give low values 0.864 | S. cerevisiae deletion strains, locus YNL067W, strain RPL9B, hits give low values 0.873 | S. cerevisiae deletion strains, locus YNL128W, strain TEP1, hits give low values 0.906 | S. cerevisiae deletion strains, locus YNL153C, strain GIM3, hits give low values 0.972 | S. cerevisiae deletion strains, locus YNL183C, strain NPR1, hits give low values 0.871 | S. cerevisiae deletion strains, locus YNL250W, strain rad50, hits give low values 0.956 | S. cerevisiae deletion strains, locus YNL271C, strain bni1, hits give low values 0.958 | S. cerevisiae deletion strains, locus YNL298W, strain CLA4, hits give low values 0.919 | S. cerevisiae deletion strains, locus YNL322C, strain KRE1 (second series), hits give low values 0.969 | S. cerevisiae deletion strains, locus YNL322C, strain KRE1, hits give low values 0.928 | S. cerevisiae deletion strains, locus YNR049C, strain mso1, hits give low values 0.992 | S. cerevisiae deletion strains, locus YNR052C, strain pop2, hits give low values 0.954 | S. cerevisiae deletion strains, locus YOL006C, strain TOP1, hits give low values 0.69 | S. cerevisiae deletion strains, locus YOL012C, strain htz1 0.631 | S. cerevisiae deletion strains, locus YOR001W, strain rrp6, hits give low values 0.943 | S. cerevisiae deletion strains, locus YOR061W, strain CKA2, hits give low values 0.956 | S. cerevisiae deletion strains, locus YOR069W, strain VPS5, hits give low values 0.958 | S. cerevisiae deletion strains, locus YOR080W, strain dia2, hits give low values 0.996 | S. cerevisiae deletion strains, locus YOR083W, strain WHI5, hits give low values 0.905 | S. cerevisiae deletion strains, locus YOR136W, strain idh2, hits give low values 0.942 | S. cerevisiae deletion strains, locus YOR144C, strain elg1, hits give low values 0.973 | S. cerevisiae deletion strains, locus YOR265W, strain rbl2, hits give low values 0.93 | S. cerevisiae deletion strains, locus YOR290C, strain snf2, hits give low values 0.89 | S. cerevisiae deletion strains, locus YOR316C, strain cot1, hits give low values 0.96 | S. cerevisiae deletion strains, locus YPL055C, strain LGE1, hits give low values 0.816 | S. cerevisiae deletion strains, locus YPL106C, strain sse1, hits give low values 1.03 | S. cerevisiae deletion strains, locus YPL241C, strain CIN2, hits give low values 0.962 | S. cerevisiae deletion strains, locus YPR119W, strain clb2, hits give low values 0.966 | S. cerevisiae deletion strains, locus YPR141C, strain kar3, hits give low values 0.971 | S. cerevisiae deletion strains, locus YPR167C, strain met16, hits give low values 0.959
active: S. cerevisiae deletion strains, locus YJR075W, strain HOC1, hits give low values 0.88 | S. cerevisiae deletion strains, locus YKL160W, strain elf1, hits give low values 0.79 | S. cerevisiae deletion strains, locus YKL190W, strain CNB1, hits give low values 0.866 | S. cerevisiae deletion strains, locus YKR001C, strain vps1, hits give low values 0.774 | S. cerevisiae deletion strains, locus YLL001W, strain dnm1, hits give low values 0.885 | S. cerevisiae deletion strains, locus YLL026W, hits give low values 0.85 | S. cerevisiae deletion strains, locus YLR027C, strain aat2, hits give low values 0.808 | S. cerevisiae deletion strains, locus YLR039C, strain RIC1, hits give low values 0.519 | S. cerevisiae deletion strains, locus YLR113W, strain HOG1, hits give low values 0.663 | S. cerevisiae deletion strains, locus YLR221C, strain rsa3, hits give low values 0.734 | S. cerevisiae deletion strains, locus YLR258W, strain gsy2, hits give low values 0.875 | S. cerevisiae deletion strains, locus YLR262C, strain YPT6 (second series), hits give low values 0.518 | S. cerevisiae deletion strains, locus YLR262C, strain YPT6, hits give low values 0.405 | S. cerevisiae deletion strains, locus YLR320W, strain mms22, hits give low values 0.379 | S. cerevisiae deletion strains, locus YLR330W, strain CHS5, hits give low values 0.912 | S. cerevisiae deletion strains, locus YLR342W, strain FKS1 (second series), hits give low values 0.603 | S. cerevisiae deletion strains, locus YLR342W, strain FKS1, hits give low values 0.79 | S. cerevisiae deletion strains, locus YLR418C, strain cdc73, hits give low values 0.774 | S. cerevisiae deletion strains, locus YML032C, strain rad52, hits give low values 0.883 | S. cerevisiae deletion strains, locus YML120C, strain ndi1, hits give low values 0.864 | S. cerevisiae deletion strains, locus YMR125W, strain sto1, hits give low values 0.852 | S. cerevisiae deletion strains, locus YMR205C, strain PFK2, hits give low values 0.784 | S. cerevisiae deletion strains, locus YMR223W, strain ubp8, hits give low values 0.84 | S. cerevisiae deletion strains, locus YNL071W, strain lat1, hits give low values 0.213 | S. cerevisiae deletion strains, locus YNL209W, strain ssb2, hits give low values 0.908 | S. cerevisiae deletion strains, locus YNL233W, strain BNI4, hits give low values 0.808 | S. cerevisiae deletion strains, locus YNL248C, strain rpa49, hits give low values 0.842 | S. cerevisiae deletion strains, locus YNL307C, strain MCK1, hits give low values 0.302 | S. cerevisiae deletion strains, locus YOL147C, strain pex11, hits give low values 0.926 | S. cerevisiae deletion strains, locus YOR070C, strain gyp1, hits give low values 0.79 | S. cerevisiae deletion strains, locus YOR106W, strain vam3, hits give low values 0.739 | S. cerevisiae deletion strains, locus YOR184W, strain ser1, hits give low values 0.536 | S. cerevisiae deletion strains, locus YOR231W, strain MKK1, hits give low values 0.853 | S. cerevisiae deletion strains, locus YOR270C, strain vph1, hits give low values 0.761 | S. cerevisiae deletion strains, locus YPL051W, strain arl3, hits give low values 0.737 | S. cerevisiae deletion strains, locus YPL078C, strain atp4, hits give low values 0.868 | S. cerevisiae deletion strains, locus YPL240C, strain hsp82, hits give low values 0.904 | S. cerevisiae deletion strains, locus YPL256C, strain CLN2, hits give low values 0.75 | S. cerevisiae deletion strains, locus YPR163C, strain tif3, hits give low values 0.766 | S. cerevisiae deletion strains, strain wtn01, hits give low values 0.846 | S. cerevisiae strains, strain wild type, hits give low values 0.805
